SARS PLP yeast: SARS-CoV PLP inhibition in yeast. actives 0.19% (n = 330,000). S. cerevisiae expressing SARS-CoV PLpro, growth rescue. Potency, µM (titrated, usually from 32.9 µM), most hits filed as activators; calls by dose curve; also: nearly all actives have a fitted effect of over 55% in size
AmpC inh detg: inhibitors of E. coli AmpC beta-lactamase with detergent; actives 0.041% (n = 370,000); Potency, µM (series often up to 114 µM), most hits filed as inhibitors; AID 485294; P00811; AmpC hydrolysis of nitrocefin, absorbance 480 nm, 0.01% Triton; also: nearly all actives have a fitted effect of over 25% in size
Target sequence (P00811 whole entry, looked up): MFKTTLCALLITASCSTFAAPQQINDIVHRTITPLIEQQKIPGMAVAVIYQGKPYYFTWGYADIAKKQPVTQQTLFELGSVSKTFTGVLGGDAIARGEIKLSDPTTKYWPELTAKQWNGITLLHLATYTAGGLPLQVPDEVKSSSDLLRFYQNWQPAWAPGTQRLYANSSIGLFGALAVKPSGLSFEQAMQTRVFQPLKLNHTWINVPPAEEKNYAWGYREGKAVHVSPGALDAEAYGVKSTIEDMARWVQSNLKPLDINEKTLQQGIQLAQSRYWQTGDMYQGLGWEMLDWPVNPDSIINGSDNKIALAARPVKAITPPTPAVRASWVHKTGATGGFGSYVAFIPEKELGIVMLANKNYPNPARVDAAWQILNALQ
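AmpC (5.3 nM in the dispensed reagent) in 20 mM phosphate pH 7.0 with 0.01% (detergent screen) or 0.0001% Triton X-100 was preincubated with compounds for 15 min at room temperature. Nitrocefin was then added from an 800 uM solution, and hydrolysis was followed at 480 nm.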
AMA1 RON2 block: AMA1-RON2 (P. falciparum) interaction inhibition | actives 0.2% (n = 360,000) | AID 720542 | AlphaScreen AMA1-biotinylated RON2 peptide binding | Potency, µM (doses to about 58.2 µM), usual class: inhibitors; also: nearly all actives have a fitted effect of over 45% in size
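AMA1 (3D7) with his tag at 25 nM final met compounds first, then biotinylated RON2 peptide at 25 nM; detection used donor plus acceptor beads, 10 µg/mL apiece, read by AlphaScreen after 30 min at room temperature.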
AmpC no deterg: AmpC beta-lactamase inhibition without detergent; P00811; AmpC nitrocefin hydrolysis, absorbance 480 nm, 0.0001% Triton; Potency, µM (top dose mostly 57.1 µM), usual class: inhibitors; actives 0.52% (n = 330,000); also: nearly all actives have a fitted effect of over 20% in size
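20 mM phosphate pH 7.0 + 0.01% (detergent screen) or 0.0001% Triton X-100; 5.3 nM AmpC reagent; cpd preinc 15 min RT; nitrocefin (800 uM stock) to start; A480 q20 s × 4 min; Activity was normalised to no-enzyme and no-compound control wells.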
VACV mCherry inh: inhibitors of vaccinia virus infection (mCherry reporter signal). Vaccinia virus mCherry reporter infection, fluorescence. Potency, µM (top dose mostly 36.5 µM), usual class: inhibitors. actives 0.63% (n = 310,000). AID 720579; calls by dose curve; tested in A549 cells; also: nearly all actives have a fitted effect of over 35% in size
Vaccinia Venus: inhibitors of vaccinia virus (Venus reporter) | Vaccinia virus Venus reporter expression, fluorescence | Potency, µM (doses to about 36.5 µM), hits mostly inhibitors | actives 0.46% (n = 330,000); calls by dose curve; tested in A549 cells; also: nearly all actives have a fitted effect of over 30% in size
Hits are given with their value; . = inactive; ? = inconclusive; / = no result shown; [ ] = remark or other dose. An excerpt weighted towards active compounds, which were near 1.3% of everything screened. Unless noted, calls follow the shape of the dose curve; as a rule, active = well fitted curve in the direction sought with a large enough effect; inconclusive = small, poorly fitted or top-dose-only effect, or another doubt; inactive = no such curve, though single readings can be large; an effect the other way counts as inactive or inconclusive.

SMILES | SARS PLP yeast | AmpC inh detg | AMA1 RON2 block | AmpC no deterg | VACV mCherry inh | Vaccinia Venus
Cc1nc(Nc2nc(CSc3nc4ccccc4[nH]3)cc(=O)[nH]2)nc2ccccc12 | . | . | . | . | 10µM | 10µM
CCOC(=O)N1CCN(C(=O)CSCC(=O)Nc2nc(-c3ccc4c(c3)OCO4)cs2)CC1 | . | . | . | . | / | /
COc1ccc(C(C[N+](=O)[O-])c2c(-c3ccccc3)cc3ccccn23)cc1OC (stereo not given) | / | . | . | / | . | .
Cc1ccccc1C1(CC(=O)N2CCCCC2c2cccnc2)CC(=O)N(C2CCCC2)C1=O (stereo not given) | / | / | / | / | . | .
CN(CC(=O)Nc1ccc(Cl)c(C(F)(F)F)c1)C(=O)c1cn2ccccc2n1 | . | . | . | 35.5µM | . | .
NC(=S)N/N=C\c1ccc(-c2cccc(Cl)c2Cl)o1 | ? | . | . | . | / | 6.31µM
O=C(/C=C/c1ccccc1)/C=C/c1ccccc1 | . | . | . | . | ? | 10µM
COc1cccc(C(=O)NCC2Cc3c(F)ccc(-c4ncccn4)c3O2)c1OC (stereo not given) | / | / | / | / | . | ?
COc1ccc(-n2c(Cc3cccn3C)nnc2SCC(=O)Nc2ccc(Cl)cc2)cc1 | . | . | . | 1µM | / | /
COc1ccccc1N1CCN(c2nc(CNC(=O)c3ccc4c(c3)OCO4)nc3ccccc23)CC1 | / | / | / | / | . | .
O=[N+]([O-])c1ccc(N2CCNCC2)cc1NCc1ccco1 | . | . | . | 17.8µM | . | .
Cc1ccc2c(c1)C=CC(C#N)N2C(=O)c1ccccc1 (stereo not given) | 11.2µM | . | . | . | ? | .
CCCCCc1cc(=O)oc2c(C(CCN3CCCCC3)c3ccc(OC)cc3)c(OC)cc(OC)c12 (stereo not given) | . | . | . | . | 12.6µM | ?
CCN(CC)C(=O)CC(c1ccc(N(C)C)cc1)c1c(OC)cc(OC)c2ccc(=O)oc12 (stereo not given) | . | . | . | . | . | .
COc1cc(OC)c2ccc(=O)oc2c1C(CCN1CCCC1)c1ccc(N(C)C)cc1 (stereo not given) | . | . | . | . | ? | .
O=C(C1CCOC1)N1CCOc2ccc(CN3CCC(Oc4cccnc4)CC3)cc2C1 (stereo not given) | / | / | / | / | . | .
Cc1nnc(NC(=O)CSc2nnc(Cc3cccn3C)n2C)s1 | . | . | . | 31.6µM | . | .
CCCCCc1cc(=O)oc2c(C(CCN3CCCC(C)C3)c3ccc(OC)cc3)c(OC)cc(OC)c12 (stereo not given) | . | . | . | . | . | ?
Cc1cc(C)cc(C(=O)Nc2ccc(NC(=O)c3cccs3)cc2)c1 | . | . | . | ? | 10µM | ?
COCCC1CCCCN1Cc1nc(N2CCCC2)c2cc(OC)c(OC)cc2n1 (stereo not given) | / | / | / | / | . | .
CCN(CC)C(=O)CC(c1ccc(N(C)C)cc1)c1c(OC)cc(OC)c2c(-c3ccccc3)cc(=O)oc12 (stereo not given) | . | . | 22.4µM | . | ? | ?
COc1ccccc1/C=C/C=N/NC(=O)c1ccc2nc[nH]c2c1 | . | . | / | 20µM | / | /
O=C(Cc1ccc(OCCCc2ccccc2)cc1)NO | / | / | / | / | . | .
COc1cccc(-c2ccc(O)c(CNCc3cccc(OC)c3OC)c2)n1 | / | / | / | / | . | .
CCCCCCSc1nnc(-c2cnn(-c3ccccc3)c2-n2cccc2)n1C | . | . | ? | . | 10µM | 10µM
SMILES | SARS PLP yeast | AmpC inh detg | AMA1 RON2 block | AmpC no deterg | VACV mCherry inh | Vaccinia Venus
CCCCCc1cc(=O)oc2c(C(CCN3CCCC3)c3ccc(N(C)C)cc3)c(OC)cc(OC)c12 (stereo not given) | . | . | 8.91µM | . | ? | ?
O=C(Nc1cccc(NC(=O)c2cccs2)c1)c1ccc(Br)o1 | . | . | . | 25.1µM | . | .
Cc1cc(Cl)ccc1OCC(=O)NCC1Cc2cc(-c3cnccn3)ccc2O1 (stereo not given) | / | / | / | / | . | .
COCC(=O)Nc1cc(C(=O)N2CCc3ccccc3C2)c2c(c1)nc(-c1ccncc1)n2C | / | / | / | / | . | .
CC1CCN(C(=O)CSc2nnc(Cc3cccn3C)n2-c2ccc(F)cc2)CC1 | . | ? | . | 6.31µM | . | .
Cc1nc(Nc2nc(-c3ccccc3)cc(=O)[nH]2)nc2ccccc12 | / | / | . | / | 10µM | 10µM
CN1CCN(c2ccc([N+](=O)[O-])c(NCc3ccco3)c2)CC1 | . | . | . | ? | . | .
CCCCCc1cc(=O)oc2c(C(CCN3CCCC3)c3cc(OC)c(OC)c(OC)c3)c(OC)cc(OC)c12 (stereo not given) | . | . | . | . | 14.1µM | 15.8µM
Cc1ccc(-n2c(SCC(=O)Nc3ccc(Cl)cc3)nc(O)cc2=O)cc1 | . | . | . | 7.08µM | . | .
O=C(Nc1ccc(NC(=O)c2cccs2)cc1)c1ccc(Br)o1 | . | . | . | . | / | .
O=C(Nc1ccncc1)Nc1ccc(Br)cc1Cl | . | ? | . | 7.94µM | . | .
COc1ccc(-n2c(Cc3cccn3C)nnc2SCC(=O)Nc2ccccc2)cc1 | . | . | . | ? | . | .
CCSc1nnc(-c2cnn(-c3ccccc3)c2-n2cccc2)n1C | . | . | . | . | / | .
O=C(CSCC(=O)N1CCOCC1)Nc1nc(-c2ccc3c(c2)OCO3)cs1 | . | ? | . | . | ? | 8.91µM
COc1cc2c(cc1OC)C1O[C@](c3ccsc3)(C2)Oc2cc(-c3ccccc3)oc(=O)c21 | .[6.58 µM] | .[22.9 µM] | / | .[11.4 µM] | / | /
Cc1ncc2c(c1CNC(=O)c1ccccc1F)CCN(C(=O)c1ccc3c(c1)OCCO3)C2 | / | / | / | / | . | .
CC(C)(C)c1csc(N/N=C/c2ccc(O)cc2)n1 | . | . | . | 10µM | / | /
Cc1ccc(C(=O)Nc2ccc(NC(=O)c3cccs3)cc2)cc1C | / | . | / | / | . | .
N=c1ccn2c(n1)O[C@H]1[C@@H](CO)[C@H](O)O[C@H]12 | / | . | . | . | 0.447µM | ?
COc1ccc(C(C[N+](=O)[O-])C2(c3ccc(OC)c(OC)c3)C(=O)c3ccccc3C2=O)cc1 (stereo not given) | . | . | ? | . | 11.2µM | ?
COc1nc(Nc2nc3ccccc3c(=O)[nH]2)nc2ccc(C)cc12 | . | . | . | . | 2µM | 2µM
COc1ccc(-c2c3c(=O)n(C)c(=O)n(C)c3cn2-c2cccc(N)c2)cc1 | / | . | / | / | . | .
CCOc1ccc(-c2oc3cc(Cl)ccc3c(=O)c2O)cc1OC | / | . | / | / | 28.2µM | .
COc1ccc(/C=C/C2=CC(C)(C)NC(=S)N2)cc1 | . | . | . | 8.91µM | . | .
CCN(CC)C(=O)CSc1nc(N)c(C(=O)Nc2ccc(OC)cc2)s1 | . | ? | . | . | 12.6µM | ?
C=CCNC(=O)Nc1ccc(Br)cc1Cl | . | . | . | . | / | /
c1cncc(OC2CCN(Cc3ccc4c(c3)CN(Cc3ccc5c(c3)OCCO5)CCO4)CC2)c1 | / | / | / | / | . | .

Screening results: PubChem BioAssay, National Center for Advancing Translational Sciences (NCATS)
